This is part of a sample that, as a whole, favours compounds with a hit. Of some 83,000 tested, about 20% had one in any assay.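 In brief: 96-well plates, 48 h treatment, single concentration, percent growth endpoint.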 Values without a mark were called inactive. Active and inactive are the calls of the source. The calls were made as follows: active = growth percent below 10; inactive = the rest.
What was measured:
Assay in all cases: NCI-60 one-dose screen, 48 h (100 = growth as untreated, 0 = no growth, -100 = all killed)
Details in all cases: 10 µM unless noted
SK-MEL-2 melanoma = test system: SK-MEL-2 melanoma
EKVX NSCLC = test system: EKVX NSCLC
SN12C renal = test system: SN12C renal
UO-31 renal = test system: UO-31 renal
ACHN renal = test system: ACHN renal
CAKI-1 renal = test system: CAKI-1 renal
A498 renal = test system: A498 renal
CCRF-CEM leukemia = test system: CCRF-CEM leukemia
MOLT-4 leukemia = test system: MOLT-4 leukemia
SR leukemia = test system: SR leukemia
RPMI-8226 leukemia = test system: RPMI-8226 leukemia
OVCAR-8 ovarian = test system: OVCAR-8 ovarian
OVCAR-5 ovarian = test system: OVCAR-5 ovarian
OVCAR-4 ovarian = test system: OVCAR-4 ovarian
SK-OV-3 ovarian = test system: SK-OV-3 ovarian
IGROV1 ovarian = test system: IGROV1 ovarian
OVCAR-3 ovarian = test system: OVCAR-3 ovarian
HS 578T breast = test system: HS 578T breast
NCI/ADR-RES ovarian = test system: NCI/ADR-RES ovarian
TK-10 renal = test system: TK-10 renal

SMILES	growth (SK-MEL-2 melanoma)	growth (EKVX NSCLC)	growth (SN12C renal)	growth (UO-31 renal)	growth (ACHN renal)	growth (CAKI-1 renal)	growth (A498 renal)	growth (CCRF-CEM leukemia)	growth (MOLT-4 leukemia)	growth (SR leukemia)	growth (RPMI-8226 leukemia)	growth (OVCAR-8 ovarian)	growth (OVCAR-5 ovarian)	growth (OVCAR-4 ovarian)	growth (SK-OV-3 ovarian)	growth (IGROV1 ovarian)	growth (OVCAR-3 ovarian)	growth (HS 578T breast)	growth (NCI/ADR-RES ovarian)	growth (TK-10 renal)
CC1(C)C=Cc2cc(/C(N)=N/C(N)=N/c3nc4ccccc4s3)ccc2O1	110%	30.7%	52.4%	64.9%	88.7%	65.3%	114%	46.3%	61.8%	6.81% (active)	80.2%	76.5%	95.9%	82.7%	124%	52.5%	103%	101%	81.7%	–
Cn1c2nc3ccccc3c-2cc2ccccc21	105%	42.5%	33.7%	13.9%	21.2%	18.9%	21.3%	50.8%	21.5%	18.7%	54.9%	32.8%	48%	50%	48.9%	-10.8% (active)	–	55.9%	42.6%	–
COc1ccc(-c2c(C(N)=O)c(N)n(Cc3nc4ccccc4[nH]3)c(=O)c2C#N)c(OC)c1	99.2%	95.4%	101%	68%	96.2%	78.9%	102%	107%	102%	90.5%	99%	97.2%	110%	108%	90.9%	72%	–	99.2%	102%	–
NC(=O)n1c(=O)n(-c2cccc(C(F)(F)F)c2)c(=O)c2cc(-c3ccc(F)cc3F)ccc21	-20.1% (active)	-0.656% (active)	1.52% (active)	4.54% (active)	-3.85% (active)	-21.6% (active)	-26.4% (active)	9.98% (active)	–	4.71% (active)	-30.6% (active)	8.4% (active)	43.7%	28.4%	-12.9% (active)	14.8%	–	-6.46% (active)	2.36% (active)	–
Cc1[nH]c(C(=O)Nc2ccc(C(N)=O)cc2N2CCOC(C)C2)c(Cl)c1Cl (centres undefined)	104%	93.1%	96.4%	82.6%	88.4%	98.4%	72.4%	99.5%	96.4%	101%	107%	96.8%	98.1%	97.9%	102%	92.2%	109%	94.7%	93.7%	–
COc1ccc(OC)c(CCn2cncc2-c2c[nH]c3ccc(Cl)cc23)c1	19%	37.5%	63.6%	46.6%	60.5%	31.3%	44.8%	49.4%	–	16.3%	33.9%	40.5%	83.9%	16.2%	43.1%	58.8%	40%	57.1%	29.8%	–
CCCCN1C(=O)/C(=c2\sc3n(c2=O)C2C(NN=3)N(CC)C(=O)N2CC)c2cccc(C)c21 (centres undefined)	97.6%	46.6%	62%	54.7%	47.2%	35.3%	5.04% (active)	18.7%	45.1%	15.1%	20.3%	44.6%	50.9%	53.8%	82%	34.7%	28.9%	34.4%	24.6%	–
Cc1ccc2c(n1)C(=O)C(Cl)=C(Nc1ccc(C#N)cc1)C2=O	104%	93%	98%	16.2%	-58.5% (active)	76.5%	61.6%	3.83% (active)	7.64% (active)	15.3%	55.1%	91.5%	106%	-98.5% (active)	106%	68.4%	–	97.7%	98%	–
C[C@H]1OCC2(CCN(c3cnc(C(=O)Nc4cc(F)cc5cccnc45)cn3)CC2)[C@H]1N	101%	77.2%	46.5%	38.9%	33.7%	40.9%	65.2%	15.6%	16.8%	-0.453% (active)	42.1%	77.6%	74.3%	10.5%	98.8%	20.1%	19.5%	60.8%	72.2%	–
CCCCN1C(=O)/C(=c2\sc3n(c2=O)C2C(NN=3)N(CC)C(=O)N2CC)c2cc(C)ccc21 (centres undefined)	113%	85.2%	97.9%	75%	95.1%	58.1%	96%	94.7%	91.8%	64.1%	99.8%	93%	96.1%	97.2%	108%	88.4%	102%	89.7%	81.9%	–
C#C[C@]1(O)CC[C@H]2[C@@H]3CC=C4c5sc(NCc6ccccc6)nc5CC[C@]4(C)[C@H]3CC[C@@]21C	-17.9% (active)	55.4%	83.6%	13.2%	61.8%	50.6%	8.6% (active)	6.53% (active)	-11.7% (active)	3.34% (active)	-25.3% (active)	65.2%	84%	73.6%	-10% (active)	76.8%	–	-4.78% (active)	72.4%	–
COc1ccc(/C=N\NC(=O)c2cnn(CC(O)c3ccccc3)c2N)cc1OCc1ccc(Cl)cc1 (centres undefined)	92.9%	79.1%	84.4%	87.4%	58.6%	71%	48%	72.6%	62.4%	65.8%	65.5%	74%	79.9%	74.1%	93.8%	91.9%	–	43.2%	72.2%	–
O=C(Nc1ccc(N2CCOCC2)cc1)Nc1ccc2c(ccn2C(=O)c2cccc(F)c2)c1	77.2%	73.9%	74.2%	102%	61.8%	42.3%	87.7%	82.4%	83.6%	71.8%	58.5%	58.3%	99.3%	82.6%	111%	81%	82.7%	21.7%	74.2%	–
O=C(CSc1nc2ccccc2c(=O)n1-c1ccccc1)Nc1ccc(S(=O)(=O)Nc2nccs2)cc1	89.9%	91.3%	63.8%	97.2%	71.9%	–	107%	34.8%	50.2%	65%	36.8%	89.7%	56.9%	77.5%	103%	83%	38.9%	60.3%	98.3%	–
CC(C)NC(=O)c1cc(-c2ccc(NC(=O)Nc3ccc(F)cc3)cc2)nc2cccnc12	120%	102%	103%	92.8%	103%	–	107%	112%	–	94.3%	109%	105%	109%	104%	112%	110%	–	109%	104%	110%
CCc1cc2c(cc1Cl)nc1c(=O)[nH]c(=O)nc-1n2CCOCC(C)C	80.1%	68.1%	57.4%	57.1%	60%	67.7%	76.4%	77.6%	–	22.7%	66.6%	59.2%	120%	44.1%	111%	58.6%	–	98.2%	74.1%	–
C#Cc1cc(C(=O)Nc2ccc(CNCCN3CCOCC3)c(C(F)(F)F)c2)ccc1C	104%	84.7%	93.5%	72.7%	98.4%	82.7%	90.4%	98.7%	–	67.8%	74.5%	105%	98.6%	79.1%	94.1%	101%	94.1%	81.4%	94.3%	–

Reference: PubChem BioAssay (NCI)
